Test results reported in PubChem BioAssay (Tox21).
Several values for one entry are separate records, joined by “and”; a condition that tells them apart may be missing. Equal values may be shown once. Records with an inconclusive call do not appear. Where a call stands in place of a potency, no number is given. Activity calls are given as the source filed them. The call rests on the fitted dose curve; in most records, active means well fitted activation curve with a large enough effect in the signal ratio in the repeat runs (not every such curve was filed as active); inconclusive means weak or mixed curves, or effect the other way; inactive means no such curve, though single readings can be large or run the other way; the % refers to the signal ratio.
Potency means the concentration at half of the fitted maximal effect.

Test: qHTS assay for small molecule agonists of the antioxidant response element (ARE) signaling pathway (AID 743202)
Settings: HepG2 ARE-bla reporter, beta-lactamase FRET, 16 h; series mostly up to 73.3 µM
Text: U.S. Tox21 Program National Center for Advancing Translational Sciences [NCATS] NIH Chemical Genomics Center [NCGC] U.S. Environmental Protection Agency [EPA] National Institutes of Environmental Health Sciences [NIEHS] National Toxicology Program [NTP] U.S. Food and Drug Administration [FDA] Tox21 Assay Overview: Oxidative stress has been implicated in the pathogenesis of a variety of diseases ranging from cancer to neurodegeneration. The antioxidant response element (ARE) signaling pathway plays an important role in the amelioration of oxidative stress. The CellSensor ARE-bla HepG2 cell line (Invitrogen) can be used for analyzing the Nrf2/antioxidant response signaling pathway. Nrf2 (NF-E2-related factor 2) and Nrf1 are transcription factors that bind to AREs and activate these genes. The CellSensor ARE-bla Hep G2 cell line contains a beta-lactamase reporter gene under control of the Antioxidant Response Element (ARE) stably integrated into HepG2 cells. The activation of the report gene under culture conditions can be detected by fluorescence intensity. This cell line has been used to screen the Tox21 10K compound library to identify agonists that induce oxidative stress.
Tox21 Assay Protocol Summary: The ARE-bla cells were dispensed at 2,000 cells/5 ul/well in 1536-well black wall/clear bottom plates using a Multidrop dispenser. After the assay plates were incubated at a 37 C/5% CO2 incubator for 5 hours, 23 nL of compounds dissolved in DMSO, positive controls or DMSO only was transferred to the assay plate by a pin tool. The plates were incubated at 37 C for 16 hours. After 1 uL of LiveBLAzer B/G FRET substrate was added using a Flying Reagent Dispenser, the plates were incubated at room temperature for 2 hours, and fluorescence intensity was measured by an Envision plate reader.
In the case of `CC(C)CCCCCCOC(=O)c1ccccc1C(=O)OCCCCCCC(C)C`, the Potency was “inactive”.
With `CC(C)c1cccc(C(C)C)c1O` the Potency was “inactive”.
With `CCSC(=O)N1CCCCCC1` the Potency was “inactive”.
In the case of `COP(=S)(OC)Oc1ccc(SC)c(C)c1`, the Potency was “inactive”.
With `O=C(O)CCCc1ccc(N(CCCl)CCCl)cc1` the Potency was “inactive”.
With `OCC(O)CCl` (stereo not given) the Potency was “inactive”.
For `Nc1cccc(Cl)c1`, the Potency was “inactive”.
With `OCc1ccco1` the Potency was “inactive”.
In the case of `ClC(Cl)c1ccccc1`, the Potency was “inactive”.
In the case of `C=C(C)C(=O)OCC(CC)CCCC` (stereo not given), the Potency was “inactive”.
In the case of `Cc1cccc(C)c1N`, the Potency was “inactive”.
In the case of `Cc1cc(Cl)ccc1OC(C)C(=O)O` (stereo not given), the Potency was “inactive”.
In the case of `CN(C)C(=O)Cl`, the Potency was “inactive”.
With `NNc1ccccc1` the Potency was “inactive”.
With `C=CC(=O)OCCCCCC(C)C` the Potency was “inactive”.
For `CNC(=O)O/N=C/C(C)(C)S(C)(=O)=O`, the Potency was “inactive”.
For `CCOP(=S)(OCC)Oc1ccc([N+](=O)[O-])cc1`, the Potency was “inactive”.
With `COS(=O)(=O)OC` the Potency was “inactive”.
For `CN(C)C(=O)Nc1cccc(C(F)(F)F)c1`, the Potency was “inactive”.
For `O=C(O)C1C(C(=O)O)C2(Cl)C(Cl)=C(Cl)C1(Cl)C2(Cl)Cl` (stereo not given), the Potency was “inactive”.
For `CN(C)C(=O)C(c1ccccc1)c1ccccc1`, the Potency was “inactive”.
For `Nc1ccc(N)cc1`, the Potency was 8.67 µM (active) and 10.6 µM (active).
With `Oc1ccc(Cl)cc1` the Potency was “inactive”.
With `Cl/C=C/Cl` the Potency was “inactive”.
For `Cc1cc(O)ccc1Cl`, the Potency was “inactive”.
In the case of `CN(C)NC(=O)CCC(=O)O`, the Potency was “inactive”.
In the case of `Sc1ccccc1`, the Potency was “inactive”.
With `O=[N+]([O-])c1cc([As](=O)(O)O)ccc1O` the Potency was “inactive”.
For `Cl[C@H]1OCCO[C@@H]1Cl`, the Potency was “inactive”.
For `O=C/C=C/c1ccccc1`, the Potency was “inactive”.
With `COc1nc(NC(C)C)nc(NC(C)C)n1` the Potency was “inactive”.
For `OC[C@@H](O)[C@H]1O[C@@H]2O[C@H](C(Cl)(Cl)Cl)O[C@@H]2[C@H]1O`, the Potency was “inactive”.
In the case of `CCOP(=S)(OCC)Oc1cc(C)nc(C(C)C)n1`, the Potency was “inactive”.
With `Nc1ncc([N+](=O)[O-])s1` the Potency was “inactive”.
For `N#Cc1cccc(C#N)c1`, the Potency was “inactive”.
In the case of `Cc1cccc(N)c1`, the Potency was “inactive”.
With `C=CC#N` the Potency was “inactive”.
In the case of `O=S(=O)(O)OOS(=O)(=O)O`, the Potency was “inactive”.
For `CNC(=O)O/N=C/C(C)(C)SC`, the Potency was “inactive”.
In the case of `ClCCOCCCl`, the Potency was “inactive”.
